Assay results as given in PubChem BioAssay AID431 (Sanford-Burnham Center for Chemical Genomics, 2006).
Among all 63,000 compounds or so, about 1,100 (1.7%) were called active. What follows is part of a selection rich in actives, with near analogues and random picks from the rest. Measured potencies and affinities stand elsewhere. A number with no mark means an inactive call.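 How the source made its calls: active means compounds whose percent cytotoxicity in the single-dose primary screen, scaled between solvent and toxic-drug controls, exceeds 50; inactive means the rest.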

Experiment: viability loss of HPDE-C7K cells – cell-based, fluorescence, HTS, primary screen (AID 431);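 further: 0% = DMSO solvent wells and 100% = doxorubicin-treated wells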
Settings: HPDE-C7K KRASV12 cells, Alamar Blue viability, 48 h; at 10 µM; stronger effect = higher value

Row | Compound | cytotoxicity
1 | O=C(NCc1nc2ncc(Br)cc2[nH]1)c1ccccc1 | -7.6%
2 | c1ccc(-c2nnc3sc(-c4csc5c4CCCC5)nn23)cc1 | 71.6% (active)
3 | CCOc1ccc(-c2nnc3n2N=C(c2ccc(OC)cc2)CS3)cc1 | -5%
4 | CC(=O)N1CC2(C)CN(C(C)=O)CC(C)(C1)C2O (stereo unspecified) | 1.7%
5 | COc1cccc(N2CCN(Cc3nc4ccccc4c(=O)[nH]3)CC2)c1 | 4.2%
6 | COc1ccc(-c2cc(C(=O)O)c3ccccc3n2)c(OC)c1 | -13.5%
7 | CC(C)c1ccc(O)c(N)c1 | 8%
8 | CN1CCN(S(=O)(=O)c2ccc(NC(=O)c3ccc(Br)o3)cc2)CC1 | -14.1%
9 | Cc1ccc(S(=O)(=O)Nc2cccc(-c3cn4ccsc4n3)c2)cc1 | 64% (active)
10 | CN1C(=O)/C(=C2/C=CC=CN2C)OC1=S | -24.5%
11 | O=C(Nc1ccccc1N1CCN(C(=O)c2ccccc2)CC1)c1cc2ccccc2o1 | -7.4%
12 | Cc1c(NC(=O)c2ccc(=O)oc2)c(=O)n(-c2ccccc2)n1C | -10.4%
13 | COc1ccc(S(=O)(=O)C(C#N)c2nc3ccccc3nc2N2CCCCC2)cc1 (stereo unspecified) | 3.2%
14 | NC(=O)c1c(NC(NC(=O)c2ccco2)(C(F)(F)F)C(F)(F)F)sc2c1CCCC2 | 51.3% (active)
15 | CCC(=O)Nc1ccc(NC(=O)c2ccco2)cc1 | -4%
16 | c1ccc(-c2nc(NCC3CCCO3)c3ccccc3n2)nc1 (stereo unspecified) | 9.5%
17 | CN1CCCC(OC(=O)c2cc(Cl)ccc2Cl)C1 (stereo unspecified) | -23.9%
18 | CN(C)S(=O)(=O)c1cccc(COC(=O)C2=COCCO2)c1 | -1.6%
19 | COc1ccc(CCNC(=O)CSc2nc(-c3ccco3)cc(C(F)(F)F)n2)cc1OC | -11.5%
20 | CCn1c2ccccc2c2cc(Nc3cc(C)nc4ncnn34)ccc21 | 74.4% (active)
21 | CCc1nnc(NC(=O)c2c(O)c3cccc4c3n(c2=O)CC4)s1 | 50% (active)
22 | Cc1cc(N2CCN(C(=O)c3ccco3)CC2)n2nc(-c3cccc(Cl)c3)cc2n1 | 2%
23 | CCc1nnc(NC(=O)c2cccc(OC)c2)s1 | 9.1%
24 | CC1CCN(Cc2ccc(NC(=O)CC3Oc4ccccc4NC3=O)cc2)CC1 (stereo unspecified) | 0.1%

Row | Compound | cytotoxicity
25 | Cn1nccc1C(=O)OCC(=O)Nc1nc(-c2ccccc2)cs1 | -24.7%
26 | N=c1n(CCN2CCCC2)c2ccccc2n1CC(O)c1ccco1 (stereo unspecified) | -3.9%
27 | CCCCOc1ccccc1NC(=O)Cn1c(-c2nonc2N)nc2ccccc21 | 42.3%
28 | O=C1c2ccccc2C(O)N1Cc1ccco1 (stereo unspecified) | -9%
29 | Oc1c(CN2CCOCC2)cc(COCc2ccccc2)c2cccnc12 | 30.7%
30 | Cc1c(NC(=O)c2ccccc2N)cccc1C(=O)O | 6.3%
31 | COc1ccc(Cl)cc1NS(=O)(=O)c1ccc(S(=O)(=O)N2CCCC2)cc1 | 19.4%
32 | COc1ccccc1N1CC(O)=C(c2nc3ccccc3c(=O)[nH]2)C1=N | 26.5%
33 | CCN1CCN(c2ncc(C(=O)Nc3cc(Cl)ccc3OC)c3ccccc23)CC1 | 75.3% (active)
34 | CCCCCOC(=O)c1ccc(NC(=O)c2ccco2)cc1 | 80.3% (active)
35 | COc1cc(S(=O)(=O)NCC2CCCO2)c(OC)cc1Cl (stereo unspecified) | -5.9%
36 | CC1(C)CC(n2c(NCCO)nc3c(c2=O)C2(CCCC2)Cc2ccccc2-3)CCO1 (stereo unspecified) | 64.4% (active)
37 | CCOC(=O)c1nn(-c2ccccc2)c(=O)c(C#N)c1C | 0.8%
38 | COc1cc2c(cc1OC)CN(C(=O)CSc1nnc3scc(-c4ccccc4)n13)CC2 | 1.3%
39 | COc1ccc(OC)c2sc(N3CCN(c4ccccc4)CC3)nc12 | 15.9%
40 | COc1ccc2noc3c2c1C(=O)c1ccccc1-3 | 72.7% (active)
41 | Cc1noc(C)c1COC(=O)C1CC(O)CN1S(=O)(=O)c1ccc(Cl)cc1 (stereo unspecified) | -5.6%
42 | Cc1nn(-c2ccccc2)c2nc(N)c(C#N)c(-c3ccc(F)cc3)c12 | 10.8%
43 | O=C(CCC1CCCC1)c1c(O)c2ccccc2oc1=O | 18%
44 | CCn1c2ccccc2c2cc(NC(=O)c3ccco3)ccc21 | 66.2% (active)
45 | COc1cccc(-c2nnc3n2N=C(c2cccc(Br)c2)CS3)c1 | -14.8%
46 | CCOC(=O)c1sc(NC(=O)CSc2nc3c(cc2C#N)CCC3)c(C#N)c1C | -0.1%
47 | Cn1c(NCCO)nc2c(c1=O)C1(CCCCC1)Cc1ccccc1-2 | 10.5%
48 | CCc1nnc(NC(=O)CSc2nnc(COc3ccccc3)n2-c2ccc(C)cc2)s1 | 2.3%

Row | Compound | cytotoxicity
49 | Cc1cc(C)n2nc(-c3cccnc3)nc2n1 | 2.1%
50 | Cc1cccc(-n2c(CNC(=O)c3ccc(S(=O)(=O)N4CCCC4)cc3)n[nH]c2=S)c1 | -12%
51 | COC(=O)c1cc(N2C(=O)C3C(C2=O)C2(C)C=CC3(C)O2)ccc1Cl (stereo unspecified) | 8%
52 | Cc1ccc(N2CC(C(=O)N3CCN(C(=O)c4ccco4)CC3)CC2=O)cc1 (stereo unspecified) | 52.5% (active)
53 | Cc1ccc(C)c(S(=O)(=O)C(C#N)c2nc3ccccc3nc2N2CC(C)OC(C)C2)c1 (stereo unspecified) | 59.3% (active)
54 | O=C1c2oc3ccc(F)cc3c(=O)c2C(c2ccc(F)cc2)N1CCCN1CCOCC1 (stereo unspecified) | -15.7%
55 | O=c1[nH]c(NCCO)nc2c1C1(CCCCC1)Cc1ccccc1-2 | 17.6%
56 | COc1ccc(-c2cc(C(=O)N3CCN(c4ccccn4)CC3)c3ccccc3n2)cc1 | 5.9%
57 | CC1CCCCN1S(=O)(=O)c1ccc(C(=O)Nc2nnc(-c3ccccc3Cl)o2)cc1 (stereo unspecified) | 56.7% (active)
58 | CN1C(=O)CSc2ccc(NC(=O)Nc3ccccn3)cc21 | -13.1%
59 | N#CCc1nc(CSc2nc3ccccc3o2)cs1 | -5.5%
60 | COc1ccc2nc(SCC(N)=O)[nH]c2c1 | -17.7%
61 | CN1CCN(C(=O)CSc2nc(-c3cccs3)ccc2C#N)CC1 | 15.2%
62 | O=C(NCCCN1CCN(CCCNC(=O)c2ccccc2F)CC1)c1ccccc1F | -23.8%
63 | Cc1ccccc1-c1cc(-c2ccccc2O)n[nH]1 | 44%
64 | Clc1ccccc1-c1nnc2sc(-c3ccncc3)nn12 | 3.4%
65 | COc1cccc(-c2nnc(NC(=O)c3ccc(S(=O)(=O)N4CC(C)OC(C)C4)cc3)o2)c1 (stereo unspecified) | -4.2%
66 | CCOC(=O)C1CCCN(C(=O)c2cc3c(C)nc4ccccc4c3o2)C1 (stereo unspecified) | -14.6%
67 | O=C(Nc1ccc(Cl)cc1)N1CCN(c2ccc3nnc(-c4ccc(F)cc4)n3n2)CC1 | 58.7% (active)
68 | O=C(Cn1ncc2c(=O)oc3ccccc3c21)N1CCN(C(=O)c2ccco2)CC1 | 0.4%
69 | CS(=O)(=O)N(CC(=O)N1CCN(Cc2ccccc2)CC1)Cc1ccccc1 | -3%
70 | COC(=O)Nc1ccc(S(=O)(=O)N2CCN(C)CC2)cc1 | 10.6%
71 | Cc1ccc(CNc2ccc3c(c2)OCO3)cc1 | 28.9%
72 | CCN1C(=O)c2cccc3c(NC(=O)c4ccc5c(c4)OCCO5)ccc1c23 | 95.1% (active)

Row | Compound | cytotoxicity
73 | O=C(c1ccc(Cl)cc1)c1ccc(OCC(O)CN2CCOCC2)cc1 (stereo unspecified) | 2.3%
74 | CCCCn1c(SCC(=O)OCC)nc2c1c(=O)[nH]c(=O)n2C | 2.4%
75 | N#Cc1ccc(CSc2nnc(-c3ccccn3)n2-c2ccccc2)cc1 | 10.8%
76 | CC(NCCC(c1ccccc1)c1ccccc1)c1ccccc1 (stereo unspecified) | 90.2% (active)
77 | CC(=O)c1sc(NC(=O)c2ccc(Cn3cc(Br)cn3)o2)nc1C | 1.1%
78 | CC(C)CC(NC(=O)COc1ccccc1)C(=O)O (stereo unspecified) | 5.6%
79 | CN(C)c1ccc(CN2CCCC(O)C2)cc1 (stereo unspecified) | 4.1%
80 | O=C(NCN1C(=O)C2C3C=CC(C3)C2C1=O)Nc1nccs1 (stereo unspecified) | -8.1%
81 | COC(=O)c1cccc(NC(=O)C2COc3ccccc3O2)c1 (stereo unspecified) | -26.2%
82 | O=C(Nc1ccccc1)c1ccc(S(=O)(=O)NCC2CCCO2)cc1 (stereo unspecified) | -7.8%
83 | CC(C)CNS(=O)(=O)c1ccc(CCC(=O)N2CCN(Cc3ccccc3)CC2)cc1 | -1.6%
84 | CC(=O)Nc1ccc(NC2=CC(=O)CC(C)(C)C2)cc1 | -3%
85 | N#CC1=C(N)C(C#N)(C#N)C2(C(=O)Nc3ccccc32)C2CCCC=C12 (stereo unspecified) | -18.9%
86 | O=C(Nc1nnc(-c2ccccc2Cl)o1)c1ccc(S(=O)(=O)N2CCCCCC2)cc1 | 43.8%
87 | CCc1nc(NCC2CCCO2)c(C#N)c2c1COC(C)(C)C2 (stereo unspecified) | -3%
88 | CCC(C)C(NC(=O)c1ccccc1NC(=O)c1ccco1)C(=O)O (stereo unspecified) | 1.4%
89 | N#CC(C(=O)NC1CCCCC1)c1nc2ccccc2nc1N1CCOCC1 (stereo unspecified) | 13.7%
90 | Cc1c(C(=O)OCCOC(C)C)[nH]c2c1C(=O)CC(C)(C)C2 | -19.6%
91 | O=C1N(CC(=O)N2CCc3ccccc32)CCN1Cc1ccccc1Cl | -7.2%
92 | CCOC(=O)Cc1nnc2c(Nc3ccc(C)cc3)nc3nonc3n12 | -14%
93 | CC(C)Sc1ncnc2c1oc1ccccc12 | -7.4%
94 | CCCCS(=O)(=O)/C=C\C=C/S(=O)(=O)CCCC | 112% (active)
95 | CN(C)CC(=O)c1ccc(-c2ccccc2)cc1 | -1.7%
96 | Cc1ccc(C(=O)CSC2=C(C#N)C(c3ccco3)CC(=O)N2)c(C)c1 (stereo unspecified) | 5%
